Measurements: PubChem BioAssay
The source made the active and inactive calls. Unless noted, the rule behind the calls is not given here.

How the values were obtained:
[1] = tested on: Wnt5a (protein binding on small-molecule microarray); assay: small molecules binding Wnt5a protein – biophysical, small-molecule microarray, 635/667 nm fluorescence, primary screen (AID 1142); conditions: 635 nm fluorescence, higher = more signal;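 note: fluorescence read at 667 nm with signal to noise per printed feature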
[2] = ATP-based viability of Huh7 replicon cells – cell-based, CellTiter-Glo luminescence, basal, 48 h, cytotoxicity control for HCV replication inhibitor project, primary screen (AID 1143); conditions: higher = more signal, called active from +8 up or from −8 down;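 note: Huh7 hepatoma cells carrying a hepatitis C replication reporter with no stimulus; test concentration not given here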
[3] = Pseudomonas biofilm growth suppression – PAO1 strain, BacTiter-Glo luminescence, LB-PBS, primary screen (AID 1144); conditions: P. aeruginosa PAO1 biofilm, 12 h, higher = more signal
[4] = basal CRE-LacZ reporter activity in PC12 – cell-based, unstimulated, primary screen (AID 1145); conditions: no forskolin, luminescence, 4.5 h, higher = more signal, called active from +8 up or from −8 down
[5] = forskolin-driven CRE-LacZ activity in PC12 – cell-based, CRE-LacZ reporter, forskolin-stimulated, primary screen (AID 1146); conditions: luminescence, 4.5 h, higher = more signal, called active from +8 up or from −8 down;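 note: PC12 cells with 6xCRE LacZ reporter stimulated by forskolin 10 µM; beta-galactosidase reporter signal reflecting CREB driven transcription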
[6] = biological target: Streptavidin (Streptomyces avidinii) (UniProt P22629); assay: compounds binding control protein streptavidin – biophysical, small-molecule microarray, 635/667 nm fluorescence, artefact control for SMM compound annotation, primary screen (AID 1147); conditions: higher = more signal;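 note: signal reflects streptavidin binding to arrayed compounds as a control protein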
[7] = probe aInhba binding on compound microarray – biochemical, small-molecule microarray, 635/667 nm fluorescence, primary screen (AID 1148); conditions: higher = more signal;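 note: score merges 667nm spot fluorescence with signal-to-noise for antibody binding to printed compounds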
Torsin-1A (Homo sapiens) [8] = biological target: Torsin-1A (Homo sapiens) (UniProt O14656); assay: TOR1A wild-type binding on microarray – cell lysate, small-molecule microarray, lysate, 635/667 nm, primary screen (AID 1149); conditions: COS7 hTOR1A-WT lysate, 635 nm fluorescence, higher = more signal
Torsin-1A (Homo sapiens) [9] = biological target: Torsin-1A (Homo sapiens) (UniProt O14656); assay: torsin A mutant lysate binding on microarrays – cell lysate, small-molecule microarray, COS7 lysate, 635/667 nm fluorescence, primary screen (AID 1150); conditions: COS7 hTOR1A mutant lysate, 635 nm fluorescence, higher = more signal;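 note: score pools 667 nm emission and signal to noise measuring lysate protein binding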
[10] = tested on: Sonic hedgehog protein (Shh); assay: Sonic hedgehog microarray binding compounds – biochemical, small-molecule microarray, 635/667 nm fluorescence, primary screen (AID 1151); conditions: 635 nm fluorescence, higher = more signal;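 note: Shh protein binding to compounds spotted on small-molecule microarray slides; score combines spot fluorescence intensity with signal-to-noise across triplicate slides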
[11] = optical density shifts of acrAB sulA E. coli – strain DRC41, OD650, 48 h, E. coli filamentation inducer project, primary screen (AID 1152); conditions: higher = more signal, called active from +8 up or from −8 down;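 note: E. coli MC1000 strain DRC41 lacking acrAB efflux pump and sulA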
[12] = probe aLefty1 binding on compound microarray – biochemical, small-molecule microarray, 635/667 nm fluorescence, primary screen (AID 1153); conditions: higher = more signal;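 note: score merges spot fluorescence with signal-to-noise ratio from the scanned slide images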
[13] = plasmodial surface anion channel blockers, osmotic lysis – cell-based, P. falciparum Indochina, OD700, 1 h, primary screen (AID 1154); conditions: P. falciparum Indochina infected RBC osmotic lysis, higher = more signal, called active from +8 up or from −8 down
[14] = plasmodial surface anion channel blockers, osmotic lysis – cell-based, P. falciparum Indochina, OD700, 2 h, primary screen (AID 1155);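 note: lysis reports solute entry through the parasite surface anion channel PSAC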; conditions: P. falciparum Indochina infected erythrocytes, higher = more signal, called active from +8 up or from −8 down
[15] = changes in parasitized red cell lysis, either direction – P. falciparum Indochina, OD700, 3 h, PSAC antagonist project, primary screen (AID 1156); conditions: P. falciparum-infected erythrocytes, osmotic lysis, higher = more signal, called active from +8 up or from −8 down
[16] = plasmodial surface anion channel blockers, osmotic lysis – cell-based, P. falciparum Indochina, OD700, 18 h, primary screen (AID 1157); conditions: P. falciparum Indochina infected erythrocytes, osmotic lysis OD700, 18 h; higher = more signal, called active from +8 up or from −8 down
[17] = S6 kinase pathway phospho-S6 level changes – cell-based, A549, cytoblot, luminescence, serum-stimulated, primary screen (AID 1158); conditions: 5 h, higher = more signal;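 note: serum-stimulated A549 lung adenocarcinoma cells; signal is phosphorylated S6 detected by cytoblot immunostaining with HRP secondary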
[18] = biological target: NADPH oxidase 2 (Homo sapiens) (UniProt P04839); assay: compounds shifting NOX2 Amplex Red fluorescence – cell-based, HEK293-NOX2, PMA-stimulated, NOX inhibitor project, primary screen (AID 1159); conditions: 45 min, higher = more signal, called active from +8 up or from −8 down; note: test concentration not given here
[19] = biological target: NADPH oxidase 4 (Homo sapiens) (UniProt Q9NPH5); assay: compounds shifting NOX4 Amplex Red fluorescence – cell-based, HEK293-NOX4, tetracycline-induced, NOX inhibitor project, primary screen (AID 1160); conditions: HEK293-NOX4, Amplex Red H2O2 fluorescence, 45 min; higher = more signal, called active from +8 up or from −8 down
[20] = biological target: NADPH oxidase 5 (Homo sapiens) (UniProt Q96PH1); assay: compounds shifting NOX5 Amplex Red fluorescence – cell-based, HEK293-NOX5, NOX inhibitor project, primary screen (AID 1161); conditions: HEK293-NOX5, ionomycin, 45 min, higher = more signal
Chain of NADPH oxidase 5 (Homo sapiens) (Q96PH1 whole entry, looked up): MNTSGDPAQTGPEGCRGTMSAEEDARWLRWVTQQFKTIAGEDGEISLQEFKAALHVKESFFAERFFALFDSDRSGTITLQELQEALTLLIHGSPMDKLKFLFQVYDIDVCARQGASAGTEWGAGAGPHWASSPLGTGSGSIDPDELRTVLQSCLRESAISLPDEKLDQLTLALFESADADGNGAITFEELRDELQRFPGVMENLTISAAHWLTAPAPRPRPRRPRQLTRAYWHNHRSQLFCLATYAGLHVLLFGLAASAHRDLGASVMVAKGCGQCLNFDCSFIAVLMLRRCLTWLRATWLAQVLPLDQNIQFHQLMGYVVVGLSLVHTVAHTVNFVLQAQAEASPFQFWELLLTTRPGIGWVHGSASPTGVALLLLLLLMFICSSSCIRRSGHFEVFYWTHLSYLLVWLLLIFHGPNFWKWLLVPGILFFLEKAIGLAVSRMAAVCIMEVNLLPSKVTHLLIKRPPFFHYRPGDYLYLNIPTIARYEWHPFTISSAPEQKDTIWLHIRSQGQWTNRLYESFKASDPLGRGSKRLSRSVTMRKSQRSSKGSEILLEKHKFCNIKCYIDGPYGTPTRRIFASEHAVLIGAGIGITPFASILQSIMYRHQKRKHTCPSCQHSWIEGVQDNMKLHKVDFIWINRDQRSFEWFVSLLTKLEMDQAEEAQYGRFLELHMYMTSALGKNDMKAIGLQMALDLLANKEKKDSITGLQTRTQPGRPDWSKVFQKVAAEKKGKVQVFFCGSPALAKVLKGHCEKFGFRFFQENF

Chain of Streptavidin (Streptomyces avidinii) (P22629 whole entry, looked up): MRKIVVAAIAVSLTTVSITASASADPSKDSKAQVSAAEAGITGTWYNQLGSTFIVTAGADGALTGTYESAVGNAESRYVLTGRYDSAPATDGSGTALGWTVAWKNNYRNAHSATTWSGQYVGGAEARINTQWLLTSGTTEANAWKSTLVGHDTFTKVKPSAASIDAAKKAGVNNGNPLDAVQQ
Chain of NADPH oxidase 4 (Homo sapiens) (Q9NPH5 whole entry, looked up): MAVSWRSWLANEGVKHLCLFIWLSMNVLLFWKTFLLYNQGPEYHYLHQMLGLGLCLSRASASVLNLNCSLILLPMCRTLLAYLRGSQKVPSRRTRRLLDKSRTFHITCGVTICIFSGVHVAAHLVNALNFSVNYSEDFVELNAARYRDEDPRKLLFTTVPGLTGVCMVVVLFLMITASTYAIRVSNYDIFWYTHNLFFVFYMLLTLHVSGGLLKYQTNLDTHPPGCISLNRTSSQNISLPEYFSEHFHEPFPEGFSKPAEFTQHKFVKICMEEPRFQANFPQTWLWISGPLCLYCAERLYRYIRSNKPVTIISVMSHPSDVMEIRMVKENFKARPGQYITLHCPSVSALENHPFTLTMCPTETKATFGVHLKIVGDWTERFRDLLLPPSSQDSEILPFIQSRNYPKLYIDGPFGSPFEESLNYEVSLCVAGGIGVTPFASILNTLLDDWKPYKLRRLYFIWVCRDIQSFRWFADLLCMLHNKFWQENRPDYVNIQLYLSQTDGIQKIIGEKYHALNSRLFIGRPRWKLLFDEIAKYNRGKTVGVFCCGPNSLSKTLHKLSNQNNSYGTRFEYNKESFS
Chain of NADPH oxidase 2 (Homo sapiens) (P04839 whole entry, looked up): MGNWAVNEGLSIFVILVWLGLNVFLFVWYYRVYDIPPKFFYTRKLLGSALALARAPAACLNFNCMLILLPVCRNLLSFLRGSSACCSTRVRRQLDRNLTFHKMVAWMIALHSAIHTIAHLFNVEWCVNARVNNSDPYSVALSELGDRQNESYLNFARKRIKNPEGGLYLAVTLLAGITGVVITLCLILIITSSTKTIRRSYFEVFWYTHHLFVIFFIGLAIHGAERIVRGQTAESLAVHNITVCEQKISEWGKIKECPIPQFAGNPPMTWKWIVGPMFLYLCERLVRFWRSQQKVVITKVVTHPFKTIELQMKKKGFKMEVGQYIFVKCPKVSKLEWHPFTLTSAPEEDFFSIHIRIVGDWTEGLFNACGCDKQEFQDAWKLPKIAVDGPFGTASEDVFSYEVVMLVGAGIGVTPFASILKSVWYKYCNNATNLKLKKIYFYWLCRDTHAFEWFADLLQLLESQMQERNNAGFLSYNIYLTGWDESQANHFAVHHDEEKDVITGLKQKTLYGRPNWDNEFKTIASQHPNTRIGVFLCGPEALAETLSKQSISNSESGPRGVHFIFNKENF
Chain of Torsin-1A (Homo sapiens) (O14656 whole entry, looked up): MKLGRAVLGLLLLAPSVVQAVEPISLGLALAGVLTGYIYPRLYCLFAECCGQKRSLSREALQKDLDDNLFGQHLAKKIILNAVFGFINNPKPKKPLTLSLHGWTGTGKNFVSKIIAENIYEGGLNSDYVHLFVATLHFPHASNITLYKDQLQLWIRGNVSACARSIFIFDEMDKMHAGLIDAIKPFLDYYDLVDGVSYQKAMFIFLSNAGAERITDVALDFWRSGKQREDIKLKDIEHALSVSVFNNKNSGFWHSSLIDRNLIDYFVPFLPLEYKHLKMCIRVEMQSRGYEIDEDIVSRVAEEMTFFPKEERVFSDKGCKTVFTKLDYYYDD

Structure (SMILES)	composite z-score [1]	z-score [2]	z-score [3]	z-score [4]	z-score [5]	composite z-score [6]	composite z-score [7]	composite z-score (Torsin-1A (Homo sapiens) [8])	composite z-score (Torsin-1A (Homo sapiens) [9])	composite z-score [10]	z-score [11]	composite z-score [12]	z-score [13]	z-score [14]	z-score [15]	z-score [16]	z-score [17]	z-score [18]	z-score [19]	z-score [20]
COc1cc(CO)cc(I)c1O[C@H]1C=C(C(=O)NCCO)C[C@@H](NC[C@@H]2CCCO2)[C@@H]1O	-0.11	0.102 (inactive)	-0.69 (inactive)	1.77 (inactive)	-0.809 (inactive)	-0.442	-0.135	0.761	0.127	1.07	2.35 (inactive)	-0.0075	3.81 (inactive)	0.585 (inactive)	1.4 (inactive)	0.303 (inactive)	0.687	-0.144 (inactive)	0.492 (inactive)	-0.0544
O=C1C2C=CC(C(O)C=Cc3ccc([N+](=O)[O-])cc3)N(n3cnnc3)C2C(=O)N1Cc1ccccc1 (stereo not given)	0.0873	-0.274 (inactive)	-0.871 (inactive)	-0.368 (inactive)	0.343 (inactive)	1.1	0.0589	1.95	2.16	0.287	-0.892 (inactive)	0.406	4.59 (inactive)	1.03 (inactive)	0.956 (inactive)	0.83 (inactive)	-0.584	-0.526 (inactive)	-0.711 (inactive)	-0.3
C=C(CCCC)/C(=C/C[C@@H](OC(C)=O)c1cccc(OCCO)c1)c1cnc2ccccc2c1	0.16	-0.82 (inactive)	-1.07 (inactive)	1.7 (inactive)	-0.307 (inactive)	0.0063	-0.154	1.17	0.762	2.05	0.776 (inactive)	0.201	23.6 (active)	6.35 (inactive)	2.48 (inactive)	1.51 (inactive)	0.237	-2.25 (inactive)	-0.934 (inactive)	-2.22
COCCOC(=O)N1C(=O)[C@@]2(c3cc(C#CC4=CCCCC4)ccc31)[C@H](C(N)=O)[C@H]1C(=O)O[C@H](c3ccccc3)[C@H](c3ccccc3)N1[C@@H]2c1ccc(O)cc1	0.838	-4.06 (inactive)	-1.29 (inactive)	-0.931 (inactive)	-0.438 (inactive)	1.14	-0.0736	1.03	0.931	1.08	1.04 (inactive)	0.148	1.19 (inactive)	-0.933 (inactive)	0.161 (inactive)	-1.13 (inactive)	2.41	1.11 (inactive)	0.563 (inactive)	2.76
C=C(CCCC)C(=O)CC[C@H](OC(=O)c1cccnc1)c1ccc(OCCO)cc1	0.0366	-2.23 (inactive)	0.192 (inactive)	13.3 (active)	2.15 (inactive)	-0.118	0.0903	0.471	0.546	0.381	-0.646 (inactive)	-0.0316	24.3 (active)	6.53 (inactive)	1.8 (inactive)	1.39 (inactive)	0.178	-1.12 (inactive)	0.000526 (inactive)	-2.09
O=C1C2C=CC(C(O)c3c(F)cccc3Cl)N(Nc3ccccc3F)C2C(=O)N1c1ccccc1 (stereo not given)	0.185	1.04 (inactive)	-0.563 (inactive)	0.243 (inactive)	-0.0389 (inactive)	0.396	0.143	0.0354	0.301	-0.356	-0.775 (inactive)	0.19	6.75 (inactive)	1.57 (inactive)	0.303 (inactive)	1.1 (inactive)	-0.514	-1.43 (inactive)	-4.43 (inactive)	-2.84
COc1ccc([C@H]2OC[C@@H]3CCC(=O)N32)cc1	0.279	0.638 (inactive)	0.495 (inactive)	1.2 (inactive)	0.426 (inactive)	0.711	0.114	1.08	0.214	0.79	0.0137 (inactive)	0.0868	0.4 (inactive)	0.698 (inactive)	-0.297 (inactive)	0.48 (inactive)	0.0166	0.982 (inactive)	0.342 (inactive)	-0.0609
[N-]=[N+]=Nc1ccccc1C[C@@]1(C(=O)N2CCCCC2)N=C(c2ccc(OCCCO)cc2)O[C@@H]1c1ccccc1N=[N+]=[N-]	0.648	-5.13 (inactive)	0.989 (inactive)	0.801 (inactive)	-0.929 (inactive)	1.33	0.404	0.46	0.585	0.248	0.0693 (inactive)	0.926	31.8 (active)	29.5 (active)	2.52 (inactive)	3.95 (inactive)	0.0562	0.0863 (inactive)	-0.141 (inactive)	-0.801
CC(C)CN1C(=O)[C@@]2(c3ccc([N+](=O)[O-])cc3)CC(=O)N(C3CCCCC3)[C@@H]2c2ccc(CO)cc21	-0.409	-0.159 (inactive)	-0.927 (inactive)	-0.502 (inactive)	0.241 (inactive)	-0.471	-0.237	-1.32	-1.67	-0.939	0.511 (inactive)	-0.191	0.531 (inactive)	0.437 (inactive)	0.0909 (inactive)	0.523 (inactive)	-0.277	-0.717 (inactive)	-0.778 (inactive)	-0.209
